Test results taken from PubChem BioAssay (NCI).
This is part of a sample that, as a whole, favours compounds with a hit. Of some 79,000 tested, about 15% had one in any assay. Calls of active or inactive are those of the source. Rule as the data show it: active = growth inhibition above about 70%; inactive = the rest.

Experiments:
[1] = NCI Yeast Anticancer Drug Screen. Data for the rad50 strain (AID 155);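 also: 0% = growth of vehicle-only cultures of the same strain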; conditions: S. cerevisiae rad50 strain growth inhibition; at 50.0 µM; hits give high values
How it was run: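 Genetically altered yeast (DNA repair pathway); compound treatment; growth inhibition vs vehicle ctrl.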

[2] = NCI Yeast Anticancer Drug Screen. Data for the mec2-1 strain (AID 157); conditions: S. cerevisiae mec2-1 strain, at 50.0 µM, hits give high values
How it was run: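 Readout is yeast growth inhibition, normalised to vehicle-treated controls, in the mec2-1 strain exposed to compound.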

[3] = NCI Yeast Anticancer Drug Screen. Data for the sgs1 mgt1 strain (AID 161);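 also: 0% = growth of cultures given vehicle only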; conditions: S. cerevisiae sgs1 mgt1 strain, at 50.0 µM, hits give high values
How it was run: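 Percent growth inhibition was derived by comparing compound-exposed mutant yeast with vehicle-exposed cultures. The strain carries alterations in DNA damage repair.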

[4] = NCI Yeast Anticancer Drug Screen. Data for the cln2 rad14 strain (AID 165);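 also: 0% = growth equal to vehicle treated cultures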; conditions: S. cerevisiae cln2 rad14 strain, at 50.0 µM, hits give high values
How it was run: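 Relative to vehicle controls, growth inhibition of compound-treated cln2 rad14 yeast was recorded.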

[5] = NCI Yeast Anticancer Drug Screen. Data for the bub3 strain (AID 167); conditions: S. cerevisiae bub3 mutant strain, at 50.0 µM, hits give high values
How it was run: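 Yeast carrying a defined mutation is treated with each compound, and growth is compared with that of vehicle-exposed cells to give inhibition.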

[6] = NCI Yeast Anticancer Drug Screen. Data for the mlh1 rad18 strain (AID 175); conditions: S. cerevisiae mlh1 rad18 strain growth inhibition; at 50.0 µM; hits give high values
How it was run: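 Test agents were incubated with a yeast strain of defined genotype (DNA damage repair defect). Inhibition of growth was derived by comparison with vehicle-exposed cultures.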

Measured: growth inhibition

COC12C=CC(CC1)C(C)(C)C2=O (stereo not drawn)
inactive: [1] 8.85% | [2] -4.7% | [3] -3.9% | [4] 3.2% | [5] -3.05% | [6] -0.55%

CCC1(CCC(C)C)C(=O)NC(=Nc2ccccc2)N(c2ccccc2)C1=O (stereo not drawn)
inactive: [1] 18.7% | [2] 7.95% | [3] -0.65% | [4] 1.55% | [5] 4.45% | [6] 10.1%

Cc1ccc(/[N+]([O-])=N/N2C(=O)c3ccccc3C2=O)cc1
inactive: [1] -15.4% | [2] -18.6% | [3] -10.1% | [4] -23.5% | [5] -16.6% | [6] -2.9%

S=C1SCN(C(c2ccccc2)c2ccccc2)CN1C(c1ccccc1)c1ccccc1
inactive: [1] 12.2% | [2] 22.2% | [3] 9.4% | [4] -20.1% | [5] -4.75% | [6] 28.2%

CC(CC(C)(C)C)C(=O)O (stereo not drawn)
inactive: [1] -4.05% | [2] -5.75% | [3] 2.55% | [4] 1.2% | [5] 6.85% | [6] 7.25%

O=[N+]([O-])c1ccc(N/N=C/C2CC=CCC2)c([N+](=O)[O-])c1 (stereo not drawn)
inactive: [1] 7% | [2] -6.8% | [3] -8.55% | [4] -13.1% | [5] -5.65% | [6] 5.25%

COc1ccc2c(c1OC)C1CCCCC1SCC2=O (stereo not drawn)
inactive: [1] 14.4% | [2] 6.85% | [3] 0.7% | [4] 5.75% | [5] 12.5% | [6] -16.4%

CCOC(=O)/C=C/SCCCN
inactive: [1] 3.95% | [2] -1.4% | [3] 3.3% | [4] -22.3% | [5] -4.75% | [6] 6.4%

c1ccc2c3c(ccc2c1)Oc1ccc2ccccc2c1C3CCC1c2c(ccc3ccccc23)Oc2ccc3ccccc3c21
inactive: [1] -8.75% | [2] -19.6% | [3] -4.9% | [4] 1.5% | [5] -17.2% | [6] 7.75%

Cc1cc([N+](=O)[O-])ccc1N=Nc1ccc([N+](=O)[O-])cc1C
inactive: [1] -0.6% | [2] -1.9% | [3] 1.2% | [4] -49.1% | [5] 5.4% | [6] -8.65%

CN(N=O)C(=O)NCCSc1ncnc2nc[nH]c12
inactive: [1] 9.75% | [2] 13.1% | [3] -2.25% | [4] -108% | [5] -2.5% | [6] -17.2%

CCCCC1(CCO)C(=O)N=C(N)NC1=O (stereo not drawn)
inactive: [1] -15% | [2] -3.85% | [3] -8.05% | [4] -22.9% | [5] -5.6% | [6] -15.8%

COc1cc(C)nc2ccc(Cc3ccc4nc(C)cc(OC)c4c3)cc12
inactive: [1] 6.75% | [2] 6.8% | [3] -3% | [4] -14.2% | [5] 7.4% | [6] 25.6%

Cc1cc(C)c(C(=O)c2ccccc2C(=O)c2ccccc2)c(C)c1
inactive: [1] 20.5% | [2] -5.55% | [3] 17.2% | [4] 20.2% | [5] 20.6% | [6] 11.5%

CCC1=CC(=O)C(CC)=CC1=O
inactive: [1] 3.05% | [2] 25.2% | [3] -2.15% | [4] -23.7% | [5] 1.95% | [6] 15.6%

CC(NCCNC(C)c1ccccc1)c1ccccc1 (stereo not drawn)
inactive: [1] 6.65% | [2] -22.3% | [3] -1.25% | [4] -35.1% | [5] 1.85% | [6] 8.45%

Clc1ccc2oc(N3CCOCC3)nc2c1
inactive: [1] 20.6% | [2] 23.6% | [3] 22% | [4] -13.4% | [5] 15.7% | [6] 4.1%

COC1=C(N)C(=O)c2nc(C)ccc2C1=O
inactive: [1] 45.8% | [2] 44.4% | [3] 55.5% | [4] -3.9% | [5] 56.9% | [6] 66.5%

COc1ccc2c(c1)[n+]([O-])c(/C(C)=N/NC(N)=S)c(C)[n+]2[O-]
inactive: [1] 65.6% | [2] 12.2% | [3] 41.6% | [4] 11.4% | [5] 61% | [6] 47.1%

CC(O)C([NH-])C(=O)O.CC([NH-])C(=O)O.[Cu+2] (stereo not drawn)
inactive: [1] 26.6% | [2] 15.7% | [3] 6.95% | [4] 12.7% | [5] 13.3% | [6] 15.4%

CC1=CC(C)(C)NC(=S)N1c1ccccc1O
inactive: [1] -0.95% | [2] 25.6% | [3] 15.3% | [4] -16.4% | [5] 41.8% | [6] 41%

Cn1c(=S)c2[nH]c(SCCCc3ccccc3)nc2n(C)c1=O
inactive: [1] -19.4% | [2] -36% | [3] -5.8% | [4] -32.3% | [5] -25.9% | [6] 12.5%

CCC(CC)C(=O)OCCCCC1CCCO1 (stereo not drawn)
inactive: [1] 6.25% | [2] 11.2% | [3] 4.75% | [4] -16.6% | [5] 12.2% | [6] -2.65%

CC(=O)[CH-]C(=O)Nc1ccccc1.CC(=O)[CH-]C(=O)Nc1ccccc1.CC[O-].CC[O-].[Ti+4]
inactive: [1] -16.4% | [2] 14.3% | [3] 11.3% | [4] 21% | [5] 12.8% | [6] 12.7%

COc1cccc(-n2cnc3c(SC)ncnc32)c1
inactive: [1] 8.8% | [2] 3.9% | [3] 4.75% | [4] -27.9% | [5] 19.1% | [6] 1.6%

O=C1C(Nc2ccccc2)=C(c2ccccc2)C(=O)N1c1ccccc1
inactive: [1] 1.15% | [2] -7.55% | [3] 0.7% | [4] -46.2% | [5] -11.8% | [6] -10.8%

O=CC1OC(c2ccccc2)OC1C1OC(c2ccccc2)OC1C=O (stereo not drawn)
inactive: [1] 19.4% | [2] 13.7% | [3] 19.2% | [4] -22.6% | [5] 17.9% | [6] 22.8%

CN=c1ss/c(=N\C(=S)N(C)C)n1C
inactive: [1] -0.2% | [2] -10.5% | [3] -21.6% | [4] 28% | [5] -11.5% | [6] 6.8%

COc1ccc(/C=C2\N=C(c3ccc(Cl)cc3)OC2=O)cc1Br
inactive: [1] 10.2% | [2] -2.15% | [3] 21.5% | [4] 5% | [5] 12.8% | [6] 17.3%

Cc1onc(-c2ccccc2Cl)c1-c1nc2ccccc2c(=O)o1
active: [1] 94.1% | [2] 97% | [3] 98.5% | [4] 93.2% | [5] 96.8% | [6] 93.5%

O=C1OC2(C(F)(F)F)Oc3ccccc3CN2C12CCCCC2 (stereo not drawn)
inactive: [1] 17.6% | [2] 35% | [3] 11.4% | [4] 25.1% | [5] 42.5% | [6] 13.2%

CCCc1c(O)c2ccccc2[nH]c1=O
inactive: [1] 11.3% | [2] 11.7% | [3] -37.8% | [4] 14.7% | [5] 15.8% | [6] -8.3%

COc1ccc(N2C(=O)C3CC(c4ccc(Br)cc4)c4c([nH]c5ccccc45)C3C2=O)cc1 (stereo not drawn)
inactive: [1] 1.7% | [2] -14.4% | [3] 5.55% | [4] -51.8% | [5] 2.9% | [6] -4.95%

CC(C)[C@@H](C)[C@@]1(C)C[C@@H]1[C@@H](C)[C@H]1CC[C@@H]([C@@H]2CC=C3C[C@@H](O)CC[C@]3(C)C2=O)[C@]1(C)CCO
inactive: [1] 13.9% | [2] 9.65% | [3] 19.3% | [4] -17.9% | [5] -7.35% | [6] -3.35%

CC1CCC2(CC1)CC(=O)N(N1CCCCC1)C2=O (stereo not drawn)
inactive: [1] 11.3% | [2] 10.8% | [3] 26.8% | [4] 17.1% | [5] 3.3% | [6] 23.9%

CC(C)(C#N)OC(=O)c1cc([N+](=O)[O-])cc([N+](=O)[O-])c1
inactive: [1] 8.55% | [2] 4.45% | [3] 13.1% | [4] -14.9% | [5] -9.55% | [6] -2.1%

CCOC(=O)C(=[N+]=[N-])C(=O)c1cc2ccccc2oc1=O
inactive: [1] -19.2% | [2] 6.85% | [3] 13.6% | [4] -0.55% | [5] -13.7% | [6] 22.2%

O=[N+]([O-])c1ccc(C2=NOC3COC4C=CC=CC4OCC23)cc1 (stereo not drawn)
inactive: [1] -3.4% | [2] -29.7% | [3] 11.1% | [4] -2.55% | [5] 5.95% | [6] -7.5%
